Tests used:
Assay in all cases: log2 ratio of Biotin-Ahx-Ub-VS probe labelling (fragment/DMSO); higher = less target engagement (more negative = stronger competition), active = hit call of the paper (q ≤ 0.05, log2 ratio ≤ -1)
Settings in all cases: compound concentration: 200 uM; treatment time: 3 h
[1] = biological target: T1, USP19 (UniProt O94966)
T1 sequence (whole entry): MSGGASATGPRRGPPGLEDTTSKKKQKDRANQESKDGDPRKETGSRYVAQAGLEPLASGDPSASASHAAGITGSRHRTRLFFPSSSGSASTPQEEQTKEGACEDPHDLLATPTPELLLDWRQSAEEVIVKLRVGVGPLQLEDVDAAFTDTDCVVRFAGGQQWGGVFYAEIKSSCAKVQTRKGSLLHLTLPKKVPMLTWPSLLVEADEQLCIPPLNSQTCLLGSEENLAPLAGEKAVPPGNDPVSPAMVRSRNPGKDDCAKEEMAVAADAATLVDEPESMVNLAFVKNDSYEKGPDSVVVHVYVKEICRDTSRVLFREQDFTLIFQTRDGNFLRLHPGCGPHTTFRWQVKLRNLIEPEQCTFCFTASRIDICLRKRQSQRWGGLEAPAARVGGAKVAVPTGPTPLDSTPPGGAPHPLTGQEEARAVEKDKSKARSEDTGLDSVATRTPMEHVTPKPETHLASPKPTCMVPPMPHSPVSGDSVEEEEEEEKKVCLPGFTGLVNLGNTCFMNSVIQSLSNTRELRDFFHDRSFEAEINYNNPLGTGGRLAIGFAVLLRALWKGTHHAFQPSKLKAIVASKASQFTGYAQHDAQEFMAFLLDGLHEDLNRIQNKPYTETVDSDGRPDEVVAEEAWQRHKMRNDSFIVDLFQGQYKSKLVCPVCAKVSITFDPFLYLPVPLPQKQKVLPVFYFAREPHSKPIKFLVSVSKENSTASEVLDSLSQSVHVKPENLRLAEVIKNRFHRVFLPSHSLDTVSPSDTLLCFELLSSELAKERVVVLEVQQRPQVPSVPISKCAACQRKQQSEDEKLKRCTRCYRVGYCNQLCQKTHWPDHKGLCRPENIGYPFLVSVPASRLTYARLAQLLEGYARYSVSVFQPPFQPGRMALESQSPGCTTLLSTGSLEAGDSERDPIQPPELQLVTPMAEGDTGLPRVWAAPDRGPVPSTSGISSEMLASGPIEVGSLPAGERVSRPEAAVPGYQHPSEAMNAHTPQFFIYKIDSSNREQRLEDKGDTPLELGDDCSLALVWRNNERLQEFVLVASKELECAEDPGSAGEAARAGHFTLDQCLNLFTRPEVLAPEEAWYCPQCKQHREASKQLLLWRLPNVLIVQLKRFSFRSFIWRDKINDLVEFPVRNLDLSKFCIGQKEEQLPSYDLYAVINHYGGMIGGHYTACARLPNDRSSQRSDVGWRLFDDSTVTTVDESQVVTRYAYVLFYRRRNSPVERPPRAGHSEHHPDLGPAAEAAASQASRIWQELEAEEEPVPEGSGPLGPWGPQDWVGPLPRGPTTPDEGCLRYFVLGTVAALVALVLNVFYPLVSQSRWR
Outline: (§1)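 Fragment (200 µM) or vehicle was incubated for 3 h with triplicate HEK293T lysate samples of 495 µg, which were then treated with Biotin-Ahx-Ub-VS at 0.5 µM final for 1 h. Labelled DUBs were enriched on NeutrAvidin, digested with LysC and trypsin, and analysed by diaPASEF LC-MS/MS. Values are average log2 fragment/vehicle ratios from an unpaired t-test on global-median-normalised Spectronaut label-free quantities, using proteins with ≥2 unique peptides.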

[2] = biological target: USP24 (UniProt Q9UPU5)
Outline: as §1

[3] = biological target: T2, USP25 (UniProt Q9UHP3)
T2 sequence (whole entry): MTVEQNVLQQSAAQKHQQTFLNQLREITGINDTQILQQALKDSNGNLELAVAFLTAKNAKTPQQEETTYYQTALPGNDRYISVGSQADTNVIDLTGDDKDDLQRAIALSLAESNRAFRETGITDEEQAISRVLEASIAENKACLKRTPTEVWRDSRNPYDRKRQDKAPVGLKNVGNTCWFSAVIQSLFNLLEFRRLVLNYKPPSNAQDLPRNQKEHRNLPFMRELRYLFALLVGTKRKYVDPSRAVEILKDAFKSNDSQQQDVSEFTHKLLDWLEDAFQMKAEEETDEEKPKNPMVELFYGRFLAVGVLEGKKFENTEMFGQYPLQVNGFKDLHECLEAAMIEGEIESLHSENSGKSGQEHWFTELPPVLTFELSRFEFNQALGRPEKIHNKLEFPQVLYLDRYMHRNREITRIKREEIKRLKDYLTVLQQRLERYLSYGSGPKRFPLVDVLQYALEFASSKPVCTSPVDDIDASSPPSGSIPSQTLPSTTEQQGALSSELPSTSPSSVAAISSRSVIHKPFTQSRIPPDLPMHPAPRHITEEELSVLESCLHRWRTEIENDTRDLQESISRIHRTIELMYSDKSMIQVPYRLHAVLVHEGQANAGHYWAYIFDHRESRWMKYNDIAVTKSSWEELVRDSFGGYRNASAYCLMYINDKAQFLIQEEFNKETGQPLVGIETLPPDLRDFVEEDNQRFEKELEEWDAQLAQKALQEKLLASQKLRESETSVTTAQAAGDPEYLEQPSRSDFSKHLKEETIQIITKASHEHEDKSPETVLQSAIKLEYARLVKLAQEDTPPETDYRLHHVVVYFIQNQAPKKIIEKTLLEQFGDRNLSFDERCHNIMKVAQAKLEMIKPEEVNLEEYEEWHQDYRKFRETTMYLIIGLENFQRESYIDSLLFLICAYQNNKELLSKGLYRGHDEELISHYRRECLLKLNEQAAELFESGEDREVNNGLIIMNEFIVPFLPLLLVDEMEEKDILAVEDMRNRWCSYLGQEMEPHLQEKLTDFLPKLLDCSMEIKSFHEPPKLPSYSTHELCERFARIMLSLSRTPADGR
Outline: as §1

[4] = biological target: T3, USP28 (UniProt Q96RU2)
T3 sequence (whole entry): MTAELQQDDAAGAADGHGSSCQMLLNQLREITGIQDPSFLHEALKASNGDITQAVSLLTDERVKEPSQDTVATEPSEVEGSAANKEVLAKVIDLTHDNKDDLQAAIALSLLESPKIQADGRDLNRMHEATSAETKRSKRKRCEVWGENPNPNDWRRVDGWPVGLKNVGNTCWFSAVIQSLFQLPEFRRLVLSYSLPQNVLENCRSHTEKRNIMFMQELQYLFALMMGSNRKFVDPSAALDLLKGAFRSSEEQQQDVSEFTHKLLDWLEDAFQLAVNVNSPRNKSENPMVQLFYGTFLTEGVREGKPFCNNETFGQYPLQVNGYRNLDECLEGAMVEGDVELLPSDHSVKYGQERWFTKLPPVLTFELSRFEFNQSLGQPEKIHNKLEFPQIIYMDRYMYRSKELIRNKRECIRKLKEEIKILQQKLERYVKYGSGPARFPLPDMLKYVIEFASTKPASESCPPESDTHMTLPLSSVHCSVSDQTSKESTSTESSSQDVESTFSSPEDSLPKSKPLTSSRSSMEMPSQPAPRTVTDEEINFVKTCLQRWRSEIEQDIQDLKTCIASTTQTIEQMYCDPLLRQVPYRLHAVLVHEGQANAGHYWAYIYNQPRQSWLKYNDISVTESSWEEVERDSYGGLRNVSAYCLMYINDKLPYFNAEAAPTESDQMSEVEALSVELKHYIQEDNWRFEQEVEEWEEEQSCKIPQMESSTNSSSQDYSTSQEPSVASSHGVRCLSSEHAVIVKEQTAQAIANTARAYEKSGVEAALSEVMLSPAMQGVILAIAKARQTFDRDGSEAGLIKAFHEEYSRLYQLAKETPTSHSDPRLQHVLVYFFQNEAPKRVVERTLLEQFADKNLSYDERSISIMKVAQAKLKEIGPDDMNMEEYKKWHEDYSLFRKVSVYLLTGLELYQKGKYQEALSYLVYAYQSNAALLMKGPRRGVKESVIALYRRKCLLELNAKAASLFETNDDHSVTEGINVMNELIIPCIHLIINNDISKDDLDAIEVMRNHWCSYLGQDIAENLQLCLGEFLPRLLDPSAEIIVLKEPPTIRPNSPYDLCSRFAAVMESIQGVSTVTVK
Outline: as §1

Measured: log2 ratio of Biotin-Ahx-Ub-VS probe labelling

USP24, sequence (Q9UPU5 whole entry): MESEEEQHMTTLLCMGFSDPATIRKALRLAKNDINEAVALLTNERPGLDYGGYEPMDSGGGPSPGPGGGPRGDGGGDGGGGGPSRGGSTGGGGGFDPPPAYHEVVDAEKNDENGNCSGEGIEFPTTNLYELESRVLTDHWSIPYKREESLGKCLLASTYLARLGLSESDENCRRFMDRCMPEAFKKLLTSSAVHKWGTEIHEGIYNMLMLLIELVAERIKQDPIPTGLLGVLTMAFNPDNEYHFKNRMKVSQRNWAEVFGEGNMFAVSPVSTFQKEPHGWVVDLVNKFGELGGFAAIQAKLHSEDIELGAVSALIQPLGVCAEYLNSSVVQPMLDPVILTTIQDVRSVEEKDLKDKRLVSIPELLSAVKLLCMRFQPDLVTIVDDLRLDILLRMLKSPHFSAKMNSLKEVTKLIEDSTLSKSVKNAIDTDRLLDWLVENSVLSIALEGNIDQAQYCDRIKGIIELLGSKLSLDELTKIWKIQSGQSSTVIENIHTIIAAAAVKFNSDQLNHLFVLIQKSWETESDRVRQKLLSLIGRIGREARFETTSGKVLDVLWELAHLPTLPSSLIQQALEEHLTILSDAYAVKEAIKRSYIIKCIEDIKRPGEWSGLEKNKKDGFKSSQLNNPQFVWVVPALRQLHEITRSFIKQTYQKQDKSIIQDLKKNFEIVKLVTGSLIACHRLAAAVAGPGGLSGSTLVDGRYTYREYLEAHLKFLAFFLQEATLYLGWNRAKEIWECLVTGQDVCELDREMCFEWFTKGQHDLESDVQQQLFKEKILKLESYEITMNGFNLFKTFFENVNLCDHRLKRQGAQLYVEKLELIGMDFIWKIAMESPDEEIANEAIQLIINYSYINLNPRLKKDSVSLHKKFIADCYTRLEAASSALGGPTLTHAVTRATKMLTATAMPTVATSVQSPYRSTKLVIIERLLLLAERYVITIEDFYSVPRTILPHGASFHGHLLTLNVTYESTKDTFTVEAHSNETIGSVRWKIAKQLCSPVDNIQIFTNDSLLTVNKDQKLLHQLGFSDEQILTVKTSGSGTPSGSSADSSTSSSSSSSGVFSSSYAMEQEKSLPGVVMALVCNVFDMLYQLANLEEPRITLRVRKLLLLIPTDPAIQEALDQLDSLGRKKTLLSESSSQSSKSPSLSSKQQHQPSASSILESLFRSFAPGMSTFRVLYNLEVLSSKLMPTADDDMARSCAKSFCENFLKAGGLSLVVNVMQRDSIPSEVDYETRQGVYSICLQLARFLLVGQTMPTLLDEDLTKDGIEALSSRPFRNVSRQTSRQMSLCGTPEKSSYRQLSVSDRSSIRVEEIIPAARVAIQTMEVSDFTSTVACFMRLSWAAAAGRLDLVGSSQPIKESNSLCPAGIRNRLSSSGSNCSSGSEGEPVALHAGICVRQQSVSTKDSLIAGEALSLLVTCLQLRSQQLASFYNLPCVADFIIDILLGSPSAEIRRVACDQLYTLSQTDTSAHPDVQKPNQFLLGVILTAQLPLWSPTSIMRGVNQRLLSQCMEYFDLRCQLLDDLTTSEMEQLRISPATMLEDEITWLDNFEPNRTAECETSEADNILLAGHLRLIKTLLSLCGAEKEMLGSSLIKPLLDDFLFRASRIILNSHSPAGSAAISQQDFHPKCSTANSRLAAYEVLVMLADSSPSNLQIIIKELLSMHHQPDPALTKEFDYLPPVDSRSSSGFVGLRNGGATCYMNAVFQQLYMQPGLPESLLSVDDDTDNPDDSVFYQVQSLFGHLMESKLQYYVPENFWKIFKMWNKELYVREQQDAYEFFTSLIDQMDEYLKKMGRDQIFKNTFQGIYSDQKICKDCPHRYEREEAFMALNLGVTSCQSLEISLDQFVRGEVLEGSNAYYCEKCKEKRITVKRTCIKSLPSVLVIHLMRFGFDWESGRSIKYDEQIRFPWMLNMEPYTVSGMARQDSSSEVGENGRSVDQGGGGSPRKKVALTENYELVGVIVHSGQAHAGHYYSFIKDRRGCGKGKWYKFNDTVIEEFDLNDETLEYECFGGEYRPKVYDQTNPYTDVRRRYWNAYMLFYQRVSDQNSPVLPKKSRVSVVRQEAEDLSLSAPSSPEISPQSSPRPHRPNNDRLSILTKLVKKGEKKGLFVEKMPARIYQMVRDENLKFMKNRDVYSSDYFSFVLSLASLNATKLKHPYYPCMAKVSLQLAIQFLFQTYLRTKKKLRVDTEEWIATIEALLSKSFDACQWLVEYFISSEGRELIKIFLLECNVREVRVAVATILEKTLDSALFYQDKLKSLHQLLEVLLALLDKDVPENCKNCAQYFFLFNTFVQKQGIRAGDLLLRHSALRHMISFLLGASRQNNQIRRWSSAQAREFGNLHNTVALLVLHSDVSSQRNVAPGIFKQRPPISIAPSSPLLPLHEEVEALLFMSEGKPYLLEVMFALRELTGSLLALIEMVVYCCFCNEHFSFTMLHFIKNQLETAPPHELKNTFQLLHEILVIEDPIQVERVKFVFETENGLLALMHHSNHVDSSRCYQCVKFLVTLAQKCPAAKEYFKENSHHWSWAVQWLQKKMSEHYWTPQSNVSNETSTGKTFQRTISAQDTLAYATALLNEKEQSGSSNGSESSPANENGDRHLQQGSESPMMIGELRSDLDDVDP

Cc1cccc(N(CCC#N)C(=O)CCl)c1C
inactive: [1] 0.16 | [2] -0.0767 | [3] 0.00615 | [4] -0.253

Reference: the supplement of paper PMC11732987, “Enantioselective OTUD7B fragment discovery through chemoproteomics screening and high-throughput optimisation” (Communications Chemistry, 2025)
